An excerpt weighted towards active compounds, which were near 19% of everything screened.
TDP1 inh: inhibitors of human tyrosyl-DNA phosphodiesterase TDP1 | Potency, µM (doses to about 130 µM), hits mostly inhibitors | Q9NUW8 | recombinant TDP1, AlphaScreen DNA substrate cleavage | 350,000 compounds, 0.28% hits | AID 485290; also: nearly all actives have a fitted effect of over 40% in size
Target sequence (Q9NUW8 whole entry, looked up): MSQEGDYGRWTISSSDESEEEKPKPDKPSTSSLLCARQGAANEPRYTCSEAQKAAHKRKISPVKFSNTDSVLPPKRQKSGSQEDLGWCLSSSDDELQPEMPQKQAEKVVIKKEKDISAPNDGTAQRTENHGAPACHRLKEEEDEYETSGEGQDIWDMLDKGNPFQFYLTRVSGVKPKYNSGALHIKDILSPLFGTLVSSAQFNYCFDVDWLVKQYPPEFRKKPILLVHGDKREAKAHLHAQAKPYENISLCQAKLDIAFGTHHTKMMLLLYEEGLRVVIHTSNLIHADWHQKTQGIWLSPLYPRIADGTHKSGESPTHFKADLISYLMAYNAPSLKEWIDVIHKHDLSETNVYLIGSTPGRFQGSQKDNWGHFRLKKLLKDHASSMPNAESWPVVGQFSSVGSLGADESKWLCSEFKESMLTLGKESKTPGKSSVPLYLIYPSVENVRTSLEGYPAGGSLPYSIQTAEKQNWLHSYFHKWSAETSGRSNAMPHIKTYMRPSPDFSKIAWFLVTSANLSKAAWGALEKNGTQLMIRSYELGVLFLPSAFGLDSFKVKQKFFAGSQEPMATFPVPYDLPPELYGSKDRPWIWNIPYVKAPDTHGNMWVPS
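Steps: enzyme plus compound, 15 min RT; add biotin/phosphotyrosine-FITC oligonucleotide (15 nM final), react 5 min; add donor/acceptor beads (10 ug/ml final), 10 min; read AlphaScreen. Tdp1 at 1 nM final.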
ELG1 repair inh: ELG1-dependent DNA repair inhibition. HEK293T ELG1-luciferase reporter, luminescence, 16 h; DNA damage induced by 5-fluorouridine. Potency, µM (top dose mostly 46.1 µM), hits mostly inhibitors. 330,000 compounds, 2.3% hits. AID 504467; also: nearly all actives have a fitted effect of over 55% in size
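Quantitative HTS, concentration-response format. 2,000 cells/well co-treated with 5-fluorouridine and compound, 16 hr in 5% CO2 at 37 °C; ONE-Glo luminescence read after 30 min.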
DT40 TDP1 no CPT: qHTS for Inhibitors of human tyrosyl-DNA phosphodiesterase 1 (TDP1): qHTS in cells in absence of CPT. AID 686978, 2013. DT40 Tdp1-/- hTDP1 cells, no CPT, ATP luminescence, 48 h. Potency, µM (series often up to 46.2 µM), actives largely listed as inhibitors. 420,000 compounds, 15% hits; also: nearly all actives have a fitted effect of over 55% in size
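Luminescent ATP content (CellTiter-Glo) served as the growth readout. Knockout chicken DT40 cells expressing human TDP1 were exposed to compounds without camptothecin for a minimum 48 hr at 37 °C.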
Giardia killer: Giardia lamblia killing; activity change, % at 7.66 µM, hits read low; Giardia lamblia trophozoite viability; 340,000 compounds, 0.15% hits; in the data active = activity change below about -80%; inconclusive = between about -30% and that limit;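 also: parasites exposed to compound for two days anaerobically before the ATP read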
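Compounds were tested on trophozoites seeded at 100 cells/well and held 48 hrs at 37 deg C anaerobically. An ATP-based luminescent kit measured the remaining live cells.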
IL-1B inflam inh: blocks inflammasome-driven IL-1 beta release | THP-1 LPS/ATP IL-1B secretion, AlphaLISA, 16 h; stronger effect = lower value | 360,000 compounds, 4.7% hits | AID 743279 | activity change, % at 57.5 µM; in the data active = activity change below about -50%; inconclusive = mostly about -30% to -49%
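THP-1 cells pretreated 1 hr with compounds (up to 57.5 uM final), then stimulated with LPS (250 ng/mL final) plus ATP (1.25 mM final); secreted IL-1B measured by AlphaLISA after 16 hr, decreased signal indicating inhibition.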
TDP1 cell CPT: growth inhibition of DT40 Tdp1-/-;hTDP1 cells with camptothecin (screen for TDP1 inhibitors) | 420,000 compounds, 12% hits | Potency, µM (highest dose often 46.2 µM), usual class: inhibitors | chicken DT40 Tdp1-/-;hTDP1 cells + 20 nM CPT, ATP luminescence, 48 h | AID 686979; also: nearly all actives have a fitted effect of over 55% in size
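Cell growth measured by CellTiter-Glo luminescence after a minimum 48 h, 37 C compound exposure with 20 nM CPT in Tdp1-knockout DT40 cells stably expressing hTDP1, seeded 400/well; qHTS titration format.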
Numbers stand for hits; n = inactive; u = inconclusive; x = no result shown. Unless noted, calls follow the shape of the dose curve; as a rule, active = well fitted curve in the direction sought with a large enough effect; inconclusive = small, poorly fitted or top-dose-only effect, or another doubt; inactive = no such curve, though single readings can be large; an effect the other way counts as inactive or inconclusive.

SMILES	TDP1 inh	ELG1 repair inh	DT40 TDP1 no CPT	Giardia killer	IL-1B inflam inh	TDP1 cell CPT
CC(C)n1nccc1N(Cc1ccc(Br)cc1)S(=O)(=O)c1ccccc1	x	u	u	n	u	23.1µM
CC(C)(C)C(=O)NC1(C(F)(F)F)NC(=O)N(c2ccc(F)cc2)C1=O (centres undefined)	n	n	n	n	n	n
Cc1cc(C)cc(Nc2cc(C(=O)NCc3ccccc3)c3ccccc3n2)c1	n	x	20.6µM	x	x	23.1µM
CSc1nc(C(=O)N2CCCC(N3CCN(c4ccccc4C)CC3)C2)cs1 (centres undefined)	n	u	18µM	n	n	21µM
C[C@@H]1CN([C@@H](C)CO)C(=O)c2cc(NC(=O)Nc3ccc(F)cc3)ccc2O[C@@H]1CN(C)Cc1ccc(Oc2ccccc2)cc1	n	n	21µM	n	n	u
Cc1ccc(S(=O)(=O)/N=C2\C=C(Nc3cccc(C(=O)O)c3)C(=O)c3ccccc32)c(C)c1	n	u	u	n	-104	u
COc1ccc(-c2ccc3oc(-c4ccc(OC)cc4)c(-c4ccc(OC)cc4)c3c2)cc1	x	x	u	n	n	u
O=c1c2ccccc2n(Cc2cccc(Cl)c2)c(=O)n1CCc1ccccc1	n	x	u	x	x	u
COc1ccc(OCc2cc(=O)[nH]c3ccccc23)cc1	x	n	n	n	n	n
Cc1cc(C)c(S(=O)(=O)NCC(c2cccnc2)N2CCN(Cc3ccccc3)CC2)c(C)c1 (centres undefined)	n	n	u	n	n	u
CN(C1=NS(=O)(=O)N=C(N(C)c2ccccc2)O1)c1ccccc1	x	x	u	x	-102	u
O=C(NC1CCCC1)c1ccc2c(=O)n(Cc3ccccc3)c(SCc3cccc([N+](=O)[O-])c3)nc2c1	n	x	n	x	x	n
CCOC(=O)c1cc(-c2ccccc2)n(CCCC(=O)Nc2cccc(C)c2)c1C	n	x	16µM	x	x	16µM
CCCC(=O)N1CCCC(c2cc(C(=O)NCc3cccnc3)no2)C1 (centres undefined)	x	x	n	x	n	n
O=C(CN1CCOCC1)Nc1cccc(C(=O)Nc2cccc(C(F)(F)F)c2)c1	n	n	u	n	n	n
Cc1cc(OC(=O)C(c2ccccc2)c2ccccc2)c([N+](=O)[O-])c(=O)[nH]1	n	n	n	n	n	n
O=C(CCCCCn1c(=O)[nH]c2ccccc2c1=O)N1CCN(Cc2ccc3c(c2)OCO3)CC1	n	18µM	u	n	n	13µM
C=CCNC(=O)COC(=O)c1c2c(nc3ccccc13)CCC2	x	n	u	n	n	n
CCOC(=O)NC1CCc2cc(OC)c(OC)c(OC)c2-c2ccc(SC)c(=O)cc21 (centres undefined)	x	x	0.016µM	n	n	0.01µM
CC1=CC(=O)C=C(C)C1=NOc1ccccc1[N+](=O)[O-]	n	u	2.1µM	n	u	1.3µM
CCOC(=O)c1cccc(NC(=O)CC2C(=O)N(c3ccc(Cl)cc3)C(=O)N2C2CCCC2)c1 (centres undefined)	n	x	18µM	x	x	21µM
O=C1CCC[C@@H]2Cc3nc4ccccc4cc3[C@@H]3CCN1[C@H]23	x	x	n	n	n	n
S=C(NCCc1ccccc1)N/N=C/c1cccc(Cl)c1Cl	n	n	n	n	n	n
O=S1(=O)CCC(n2nccc2-c2ccccc2)C1 (centres undefined)	x	n	n	n	n	n
Cc1ccccc1OCc1nc(-c2ccc(NC(=O)c3ccc4c(c3)OCO4)cc2)no1	n	u	23µM	n	n	u
SMILES	TDP1 inh	ELG1 repair inh	DT40 TDP1 no CPT	Giardia killer	IL-1B inflam inh	TDP1 cell CPT
COc1cccc(-n2nnc3c(=O)n(Cc4c(F)cccc4Cl)cnc32)c1	n	u	n	n	n	n
Fc1cccc(-c2cc3nc4c(c(NCc5ccco5)n3n2)CCCC4)c1	n	u	n	n	-92	u
O=S(=O)(NCCc1nnc2ccc(SCc3ccccc3Cl)nn12)c1ccccc1	n	x	23µM	x	x	16µM
Cn1sccc1=O	x	n	2.9µM	n	-53	2.9µM
COCc1c(C(=O)NC2CCCC2)cnn1-c1nccc(-c2cccs2)n1	x	x	n	x	x	u
CCCCC/C(C=O)=C\c1ccccc1	x	x	n	x	x	n
Cc1cc(C)cc(NC(=O)CN2C(=O)CSc3ccc(S(=O)(=O)N4CCCC4)cc32)c1	n	x	u	x	x	u
c1ccc2c(N3CCNCC3)nc(-c3ccoc3)nc2c1	n	x	n	x	x	n
Cc1cc(-n2ccnc(NCCc3ccc(S(N)(=O)=O)cc3)c2=O)ccc1Br	n	x	26µM	x	x	u
Cc1oc(-c2ccc(C(=O)NCc3cccc(F)c3)cc2)nc1COc1ccccc1	n	x	n	x	x	n
O=C(Nc1cccc(S(=O)(=O)NC2=NCCCCC2)c1)c1cc(-c2ccco2)nc2ccccc12	x	n	9.2µM	n	n	u
CCOC(=O)c1sc2ncnc(NCc3ccco3)c2c1C	x	u	u	n	n	18µM
COc1ccc(CN2CCN(c3ncccn3)CC2)c(C)c1C	x	u	u	n	n	n
CC(C)c1ccc(NC(=O)C2(C)Cc3c(-c4ccc5c(c4)OCO5)ccnc3O2)cc1 (centres undefined)	x	x	u	x	n	23.1µM
O=C(C[C@H]1C[C@H](C(=O)N2CCCCC2)[C@@]2(CCc3ccccc3)c3[nH]c4ccc(Cl)cc4c3CCN2C1=O)NCc1cccc(C(F)(F)F)c1	n	u	12µM	n	u	13µM
CNC(=O)c1cc2c(cn1)[nH]c1ccccc12	n	x	u	n	n	u
COc1cccc(NC(=O)CN2C(=O)NC(C)(c3ccc(C)cc3)C2=O)c1 (centres undefined)	40µM	n	n	n	n	n
C[C@H]1CN([C@@H](C)CO)C(=O)c2cccc(NC(=O)c3ccc(-c4nccs4)cc3)c2O[C@@H]1CN(C)C(=O)NC1CCCCC1	n	n	u	n	n	u
COCCNC(=O)C1(C)CCCN(C(=O)c2ccccc2OC)C1 (centres undefined)	x	x	n	x	n	n
O=C(NCCn1cc(SCc2ccccc2Cl)c2ccccc21)c1cccs1	n	x	u	x	x	23µM
Cc1ccc(Cn2cccc2/C=N/NC(=S)Nc2ccc(C)cc2)cc1	n	n	6.51µM	n	n	4.61µM
O=C(OCC1OC(n2ncc(=O)[nH]c2=O)C(OC(=O)c2ccccc2)C1OC(=O)c1ccccc1)c1ccccc1 (centres undefined)	x	n	u	n	n	16µM
COc1ccc(NC(=O)CCS(=O)(=O)c2ccc3c(c2)n(C)c(=O)c(=O)n3C)cc1Cl	n	x	n	x	x	n
N/C(Cc1ccc([N+](=O)[O-])cc1)=N\OC(=O)c1cccc(Br)c1	n	n	u	u	n	15µM
